Compound activity: PubChem, National Center for Advancing Translational Sciences (NCATS)
Sampled rows, rich in hits. Any-hit rate of the full collection: about 11%.
PI5P4Ka inh: PI5P4K alpha (human) kinase inhibition. AID 652105. hit rate 1.2% among 330,000. PI5P4Kalpha enzyme, ADP-Glo luminescence, 60 min; stronger effect = lower value. max response, %. P48426; active means max response of -50% or lower; inconclusive means between -30% and -50%; inactive means -30% or higher; further: value at the top dose of about 77 µM; on the % scale 0 is the no-effect control and ±100 the full control effect
Target sequence (P48426 whole entry, looked up): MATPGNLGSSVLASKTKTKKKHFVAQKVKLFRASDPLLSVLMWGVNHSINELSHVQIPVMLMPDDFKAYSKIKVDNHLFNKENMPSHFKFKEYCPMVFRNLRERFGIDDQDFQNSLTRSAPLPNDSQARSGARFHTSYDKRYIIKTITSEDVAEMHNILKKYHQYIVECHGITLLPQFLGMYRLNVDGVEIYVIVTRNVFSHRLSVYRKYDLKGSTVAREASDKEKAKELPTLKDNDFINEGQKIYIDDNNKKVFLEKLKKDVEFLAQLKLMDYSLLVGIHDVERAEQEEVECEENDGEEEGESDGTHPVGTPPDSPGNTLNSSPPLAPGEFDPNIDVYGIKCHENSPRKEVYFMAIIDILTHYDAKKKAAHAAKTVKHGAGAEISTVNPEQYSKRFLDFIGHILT
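ADP-Glo luminescence end-point read after a 60 min room-temperature kinase reaction of PI5P4Kalpha plus substrate, initiated with ATP at 5 microM final. Buffer: 0.038 M HEPES pH 7.4, EGTA, 0.1% CHAPS, 5% DMSO.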
G9a block: inhibitors of human histone lysine methyltransferase G9a; G9a H3K9 monomethylation, AlphaScreen, 2 h; Potency, µM (titrated, usually from 102 µM), for the others: at the highest dose activity, negative = inhibition, usual class: inhibitors; hit rate 8.8% among 350,000; AID 504332; further: potency means the concentration at half of the fitted maximal effect; on the % scale 0 is the no-effect control and ±100 the full control effect; nearly all actives have a fitted effect of over 75% in size
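Methyltransferase reactions run at room temperature for 2 h (20 nM enzyme, 500 nM biotin-H3K9 peptide, 20 uM SAM) after a 15 min compound preincubation; product detected by AlphaScreen beads and anti-H3K9me1 antibody.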
JMJD2A Tudor: JMJD2A Tudor domain (human) inhibition. O75164. AlphaScreen JMJD2A-Tudor / H3K4me3 peptide binding. Potency, µM (top dose mostly 114 µM), for inactives: at the top dose activity change, negative = inhibition, usual class: inhibitors. hit rate 4.4% among 390,000; further: potency means the concentration at half of the fitted maximal effect; on the % scale 0 is the no-effect control and ±100 the full control effect; nearly all actives have a fitted effect of over 50% in size
L3MBTL1 inh: blocks human L3MBTL1; Q9Y468; hit rate 0.66% among 230,000; Potency, µM (doses to about 57.1 µM), inactives show top-dose activity, negative = inhibition, hits mostly inhibitors; AlphaScreen L3MBTL1–H3K9me1 peptide binding; further: potency means the concentration at half of the fitted maximal effect; on the % scale 0 is the no-effect control and ±100 the full control effect; nearly all actives have a fitted effect of over 60% in size
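Read-out is AlphaScreen signal from streptavidin donor and nickel chelate acceptor beads (10 ug/mL final each) bridging L3MBTL1 (50 nM) and biotinylated K9-monomethylated H3(1-15) peptide (75 nM), after 30 min compound exposure at room temperature.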
HP1b binding inh: blocks HP1-beta chromodomain binding to methylated histone tails | P83916 | AlphaScreen HP1-beta / biotin-H3K9me3 peptide binding | Potency, µM (doses to about 114 µM), for the others: top-dose activity change, negative = inhibition, usual class: inhibitors | hit rate 0.56% among 390,000; further: potency means the concentration at half of the fitted maximal effect; nearly all actives have a fitted effect of over 70% in size
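AlphaScreen: HP1-beta (50 nM) preformed 30 min with biotin-H3(1-18)K9me3 peptide (50 nM) in PBS pH 7.4, 0.01% Tween-20. Compound added for 30 min at RT, then streptavidin donor/nickel chelate acceptor beads (10 ug/mL) for 30 min.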
BAZ2B block: blocks human BAZ2B | AlphaScreen BAZ2B-H3K14Ac peptide displacement | hit rate 4.4% among 360,000 | Potency, µM (titrated, usually from 114 µM), for inactives: at the highest dose activity change, negative = inhibition, actives largely listed as inhibitors | Q9UIF8; further: potency means the concentration at half of the fitted maximal effect; on the % scale 0 is the no-effect control and ±100 the full control effect; nearly all actives have a fitted effect of over 60% in size
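Multi-concentration screen (max 110 uM) measuring displacement of acetylated histone H3 peptide from BAZ2B by AlphaScreen, using 50 nM protein, 50 nM peptide and 10 ug/mL streptavidin donor plus Ni-chelate acceptor beads.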
Starred values were filed as active, the others as inactive; [ ] = dose if it differs, or a comment. Unless noted, the call rests on the fitted dose curve; in most records, active means well fitted inhibition curve with a large enough effect; inconclusive means small, poorly fitted or top-dose-only effect; inactive means no such curve, though single readings can be large or run the other way.

What do the screens show for `Cc1ccc(C(=O)Nc2nc3c(s2)CCCC3)o1`?
PI5P4Ka inh: -10; G9a block: 56µM*; JMJD2A Tudor: -33%; HP1b binding inh: 12%; BAZ2B block: -35%

How did CN1CCN(S(=O)(=O)c2cccc(C(=O)Oc3cccc(C#N)c3)c2)CC1 do in these assays?
PI5P4Ka inh: 6; G9a block: inconclusive; JMJD2A Tudor: -17%; L3MBTL1 inh: -6%; HP1b binding inh: 23%; BAZ2B block: 9%

How did N#CCCn1c(=O)c(-c2cc(F)cc(F)c2)nc2cnc(Oc3cccc(Cl)c3)nc21 do in these assays?
G9a block: -3%[12.7 µM]

Results for CCOC(=O)c1c(NC(=O)CSc2nnnn2-c2ccc(OC)cc2)sc(C)c1C ?
G9a block: inconclusive; JMJD2A Tudor: 50µM*; HP1b binding inh: inconclusive; BAZ2B block: -35%

Results for CN(C)CCCN(C(=O)c1ccc(S(=O)(=O)N2CCCCC2)cc1)c1nc2cc3c(cc2s1)OCO3 ?
PI5P4Ka inh: -2; G9a block: 50µM*; JMJD2A Tudor: inconclusive; HP1b binding inh: inconclusive; BAZ2B block: inconclusive

Results for CCOC(=O)c1c(O)c(Cl)c(C)[nH]c1=O ?
PI5P4Ka inh: -16; G9a block: -10%; JMJD2A Tudor: 79µM*; HP1b binding inh: 5%

What do the screens show for `CCCCCNC(=O)c1ccc2c(=O)[nH]c3c(C(=O)NCC4CCCO4)sc(=S)n3c2c1` (stereo not given)?
PI5P4Ka inh: -26; G9a block: inconclusive; JMJD2A Tudor: -33%[57.1 µM]; HP1b binding inh: inconclusive; BAZ2B block: -39%

What do the screens show for `CCCS(=O)(=O)N1CCN(c2cc3c(cc2[N+](=O)[O-])n(C)c(=O)n3C)CC1`?
PI5P4Ka inh: -2; G9a block: -5%; JMJD2A Tudor: 0%[57.1 µM]; HP1b binding inh: 40%; BAZ2B block: 56µM*

Results for CCOc1ccc(/C=C(\C#N)c2nc(-c3cc4ccccc4oc3=O)cs2)c(OCC)c1 ?
G9a block: inconclusive; JMJD2A Tudor: -8%; HP1b binding inh: 21%; BAZ2B block: -1%

Results for CC1Cc2ccccc2N1C(=S)NC(=O)c1ccco1 (stereo not given) ?
PI5P4Ka inh: -22; G9a block: 40µM*; JMJD2A Tudor: -35%; L3MBTL1 inh: 8%; HP1b binding inh: inconclusive

How did Cc1ccc(-n2ncc3c(Nc4cccc(Cl)c4)ncnc32)c(C)c1 do in these assays?
G9a block: -2%[59 µM]; JMJD2A Tudor: -17%; HP1b binding inh: 37%; BAZ2B block: 1%

Results for O=C(NCc1ccccn1)c1ccc(CS(=O)(=O)Cc2ccc(Cl)cc2)o1 ?
PI5P4Ka inh: 2; G9a block: -15%; JMJD2A Tudor: -5%; L3MBTL1 inh: -1%; HP1b binding inh: 43%; BAZ2B block: -1%

How did Cc1ccc(-c2nn(-c3ccccc3)cc2/C=C2\SC(=S)N(CC(=O)O)C2=O)cc1 do in these assays?
PI5P4Ka inh: -7; G9a block: 35µM*; JMJD2A Tudor: 40µM*; L3MBTL1 inh: -3%; HP1b binding inh: -24%[57 µM]; BAZ2B block: 22µM*

Results for [O-]/C(=C(\C(=S)Nc1cccc2ccccc12)[n+]1ccccc1)c1cccs1 ?
PI5P4Ka inh: -16; G9a block: 35µM*; JMJD2A Tudor: 79µM*; L3MBTL1 inh: inconclusive; HP1b binding inh: inconclusive; BAZ2B block: inconclusive

What do the screens show for `O=C(/C=C/c1ccc(Br)o1)NCCCN1CCOCC1`?
PI5P4Ka inh: 5; G9a block: 22µM*; JMJD2A Tudor: -10%; HP1b binding inh: 17%; BAZ2B block: inconclusive

Results for CCOC(=O)c1ccc(NC(=O)c2c(NC(=O)CCC(=O)O)sc3c2CCCCC3)cc1 ?
PI5P4Ka inh: -25; G9a block: 32µM*; JMJD2A Tudor: -34%; L3MBTL1 inh: -14%; HP1b binding inh: inconclusive; BAZ2B block: -31%

How did CCN=C1S/C(=C\c2cc(Cl)c(OC)c(OC)c2)C(=O)N1CC do in these assays?
PI5P4Ka inh: -8; G9a block: -12%; JMJD2A Tudor: 14%; HP1b binding inh: 4%; BAZ2B block: -3%
